Measurements: ChEMBL document CHEMBL4513139, “CO-ADD screening of University of Strathclyde (UK) compounds”
Results with a measured potency or affinity are listed apart.

Columns and labels:
Klebsiella pneumoniae = settings: Concentration 32 ug.mL-1; ASSAY_TEST Inhibition of Bacterial Growth; detection method Absorption (OD600); MEDIA CAMHB; plate type 384well; NBS; CORNING #3640; time 18 hr
Candida albicans = settings: 32 ug/mL
Cryptococcus neoformans = settings: Concentration 32 ug.mL-1; ASSAY_TEST Inhibition of Fungal Growth; detection method Resazurin; Absorption (OD600-OD570); plate type 384well; NBS; CORNING #3640

Compound | Inhibition (Klebsiella pneumoniae) | Inhibition (Candida albicans) | Inhibition (Cryptococcus neoformans)
CC(=O)Nc1cc(C(=O)Nc2cc(C(=O)Nc3cc(C(=O)NCCCN(C)C)n(C)c3)n(C)c2)n(C)c1.O=C(O)C(F)(F)F | 11.92% | 0.65% | -116.29%
Cc1ccc(S(=O)(=O)NCCc2cn(Cc3cnc(C)nc3N)nn2)cc1 | 1.07% | 3.05% | -48.53%
COC(=O)c1ccc(C(=O)Nc2cc(C(=O)Nc3cc(C(=O)NCCN4CCOCC4)n(C)c3)n(C)c2)cc1.O=C(O)C(F)(F)F | 8.44% | 7.27% | -98.27%
CN(C)CCCNC(=O)c1cc(NC(=O)c2cc(NC(=O)c3cc4ccccc4cn3)cn2C)cn1C.O=C(O)C(F)(F)F | 12.4% | 3.58% | -81.77%
Cc1ncc(Cn2cc(CCCCO)nn2)c(N)n1 | 1.98% | 2.99% | -60.21%
Cc1ncc(CNc2ccc(C(C)(C)C)cc2)c(N)n1 | 2.67% | -0.83% | -46.61%
Cn1cc(NC(=O)c2cc(NC(=O)CCC(=O)O)cn2C)cc1C(=O)NCCN1CCOCC1.O=C(O)C(F)(F)F | 14.45% | 1.67% | -38.65%
Cc1ncc(CNc2cccc(F)c2)c(N)n1 | 9.56% | 1.91% | -50.34%
CC(=N)Nc1cc(C(=O)Nc2cc(C(=O)Nc3cc(C(=O)NCCN4CCOCC4)n(C)c3)n(C)c2)n(C)c1.O=C(O)C(F)(F)F.O=C(O)C(F)(F)F | 13.68% | 2.29% | -100.58%
Cn1cc(NC(=O)c2cc(NC(=O)c3sc(N)nc3C(F)(F)F)cn2C)cc1C(=O)NCCC(=N)N.O=C(O)C(F)(F)F | -8.6% | 5.72% | -104.75%
CC(C)CCn1cc(NC(=O)c2cc(NC(=O)c3cc(NC(=N)c4ccccc4)cn3C)cn2C)cc1C(=O)NCCCN(C)C.O=C(O)C(F)(F)F.O=C(O)C(F)(F)F | 2.69% | 0.79% | -53.65%
COc1cccc(/C=C/c2ccc(C(=O)Nc3cc(C(=O)Nc4cc(C(=O)NCCN(C)C)n(C)c4)n(C)c3)cc2)c1.O=C(O)C(F)(F)F | 26.76% | 28.1% | 101.07%
CN(C)CCCNC(=O)c1cc(NC(=O)c2cc(NC(=O)c3cc(NC(=N)c4ccccc4)cn3C)cn2C)cn1C.O=C(O)C(F)(F)F.O=C(O)C(F)(F)F | 1.31% | 0.01% | -106.51%
COC(=O)CCC(=O)Nc1cc(C(=O)Nc2cc(C(=O)NCCC(=N)N)n(C)c2)n(C)c1.O=C(O)C(F)(F)F | 5.44% | 2.68% | -68.45%
CN(C)CCCNC(=O)c1cc(NC(=O)c2cc(NC(=O)CCC(=O)O)cn2C)cn1C.O=C(O)C(F)(F)F | 6.24% | 0.85% | -54.8%
COc1cccc(C(=N)Nc2cc(C(=O)Nc3cc(C(=O)Nc4cn(CCCN(C)C)cn4)n(C)c3)n(C)c2)c1.O=C(O)C(F)(F)F.O=C(O)C(F)(F)F | 25.01% | 0.2% | -90.24%
COc1cccc(C(=N)Nc2cc(C(=O)Nc3cc(C(=O)NCCC(=N)N)n(C)c3)n(C)c2)c1.O=C(O)C(F)(F)F.O=C(O)C(F)(F)F | 100.7% | 39.3% | 101.54%
Cc1ncc(Cn2cc(CCCO)nn2)c(N)n1 | -1.34% | 0.26% | -29.76%
COc1cccc(C(=N)Nc2cc(C(=O)Nc3cc(C(=O)Nc4cc(C(=O)NCCCN(C)C)n(C)c4)n(C)c3)n(C)c2)c1.O=C(O)C(F)(F)F.O=C(O)C(F)(F)F | 5.64% | 0.48% | -103.02%
CN(C)CCCNC(=O)c1cc(NC(=O)c2cc(NC(=O)c3cc(NC(=N)N)cn3C)cn2C)cn1C.O=C(O)C(F)(F)F.O=C(O)C(F)(F)F | 7.81% | 2.03% | -105.56%
COC(=O)CCC(=O)Nc1cc(C(=O)Nc2cc(C(=O)NCCN3CCOCC3)n(C)c2)n(C)c1.O=C(O)C(F)(F)F | 8.45% | 1.41% | -63.38%
Cc1ncc(CO)c(N)n1 | -2.19% | -0.12% | -45.32%
Cc1ncc(Cn2cc(CC(N)C(=O)O)nn2)c(N)n1.Cl (stereo unspecified) | -13.87% | 2.15% | -37.7%
Cn1cc(NC(=O)c2cc(NC(=O)c3ccc(/C=C/c4cccc(F)c4)cc3)cn2C)cc1C(=O)NCCN1CCOCC1.O=C(O)C(F)(F)F | -2.66% | 24.2% | 
